# Measurements from the supplement of paper PMC9262897, “Low-cost anti-mycobacterial drug discovery using engineered E. coli” (Nature Communications, 2022).
# Where a name gives a salt, the structure may show the parent alone. ± gives the standard deviation of the averaged measurements.
# Key:
# Experiment in all cases: growth (OD600 after 10 h); higher = more growth (less inhibition)
# [1] = system: E. coli TESEC Alr+ wild-type control; conditions: compound 0.1 mM; raw OD600 reference: median of DMSO wells 0.241, cell-free background 0.041
# Method: (§1)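 TESEC Mtb Alr E. coli, or the Alr+ wild-type control, in 384-well plates with Prestwick library compounds at 0.1 mM and 1% DMSO, across arabinose induction levels of 1E3 to 1E7 nM. Growth is read as OD600 after 10 h at 37 °C in triplicate biological replicates.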
# E. coli TESEC Mtb Alr [2] = conditions: compound 0.1 mM
# Method: as §1
# E. coli TESEC Mtb Asd = conditions: compound 0.1 mM
# Method: (§2)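 TESEC E. coli strains in which the native enzyme is deleted and replaced by arabinose-inducible Mtb Asd, DapB, CysH or TrpD, each grown in its selective medium. Strains were screened against the Prestwick library at 0.1 mM and 1% DMSO in 384-well format at low and high arabinose induction. Growth is read as OD600 after 10 h in triplicate.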
# E. coli TESEC Mtb DapB = conditions: compound 0.1 mM
# Method: as §2
# [3] = system: E. coli TESEC Alr+ wild-type control; conditions: compound 0.1 mM; raw OD600 reference: median of DMSO wells 0.49, cell-free background 0.052
# Method: (§3)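 TESEC Mtb Alr E. coli (ΔaraC ΔtolC ΔentC Δalr ΔdadX, arabinose-inducible Mtb Alr) or the Alr+ wild-type control strain, grown in defined M9-fructose medium without D-alanine in 96-well plates with Prestwick library compounds at 0.1 mM and 1% DMSO. Low Alr induction is 0.1 µM arabinose and high induction is 10 mM arabinose.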
# E. coli TESEC Mtb Alr [4] = conditions: compound 0.1 mM; remark: listed apart in the source
# Method: as §3
# [5] = arabinose 1000 nM, raw OD600 reference: median of DMSO wells 0.294, cell-free background 0.041
# [6] = arabinose 10000 nM, raw OD600 reference: median of DMSO wells 0.264, cell-free background 0.041
# [7] = arabinose 100000 nM, raw OD600 reference: median of DMSO wells 0.201, cell-free background 0.041
# [8] = arabinose 1000000 nM, raw OD600 reference: median of DMSO wells 0.193, cell-free background 0.041
# [9] = arabinose 10000000 nM, raw OD600 reference: median of DMSO wells 0.146, cell-free background 0.041
# [10] = arabinose induction (level): High, raw OD600 reference: median of DMSO wells 0.331, cell-free background 0.041
# [11] = arabinose induction (level): Low, raw OD600 reference: median of DMSO wells 0.417, cell-free background 0.041
# [12] = arabinose induction (level): High, raw OD600 reference: median of DMSO wells […], cell-free background 0.041
# [13] = arabinose induction (level): Low, raw OD600 reference: median of DMSO wells 0.227, cell-free background 0.041
# [14] = arabinose 100 nM, raw OD600 reference: median of DMSO wells 0.413, cell-free background 0.052
# [15] = arabinose 10000000 nM, raw OD600 reference: median of DMSO wells […], cell-free background 0.052
Structure (SMILES),growth [1],growth (E. coli TESEC Mtb Alr [2]; [5]),growth (E. coli TESEC Mtb Alr [2]; [6]),growth (E. coli TESEC Mtb Alr [2]; [7]),growth (E. coli TESEC Mtb Alr [2]; [8]),growth (E. coli TESEC Mtb Alr [2]; [9]),growth (E. coli TESEC Mtb Asd; [10]),growth (E. coli TESEC Mtb Asd; [11]),growth (E. coli TESEC Mtb DapB; [12]),growth (E. coli TESEC Mtb DapB; [13]),growth [3],growth (E. coli TESEC Mtb Alr [4]; [14]),growth (E. coli TESEC Mtb Alr [4]; [15])
COC(=O)C1=C(C)NC(C)=C(C(=O)OC)C1c1ccccc1[N+](=O)[O-] [Nifedipine],0.0488 ± 0.00049,0.144 ± 0.0021,0.2006 ± 0.0018,0.136 ± 0.0053,0.0952 ± 0.0041,0.149 ± 0.0044,0.0844 ± 0.0011,0.0795 ± 0.0099,0.155 ± 0.018,0.216 ± 0.069,0.447 ± 0.017,0.39 ± 0.0088,0.21 ± 0.039
CCN(CC)C(=O)/C(C#N)=C/c1cc(O)c(O)c([N+](=O)[O-])c1 [Entacapone],0.0523 ± 0.00059,0.0552 ± 0.0036,0.0571 ± 0.00062,0.0534 ± 0.0015,0.0544 ± 0.00092,0.0482 ± 0.00026,0.142 ± 0.005,0.149 ± 0.029,0.138 ± 0.007,0.172 ± 0.0056,0.144 ± 0.02,0.195 ± 0.011,0.0695 ± 0.0028
COc1ccc(C(Cl)=C(c2ccc(OC)cc2)c2ccc(OC)cc2)cc1 [Chlorotrianisene],0.242 ± 0.0055,0.306 ± 0.018,0.2565 ± 0.0023,0.189 ± 0.013,0.208 ± 0.013,0.168 ± 0.049,0.281 ± 0.037,0.264 ± 0.019,0.232 ± 0.016,0.267 ± 0.0015,,0.443 ± 0.02,0.407 ± 0.019
CC(=O)N[C@@H](CS)C(=O)O [Acetylcysteine],0.2422 ± 0.0011,0.298 ± 0.0096,0.2731 ± 0.0017,0.203 ± 0.019,0.21 ± 0.012,0.142 ± 0.0051,0.437 ± 0.059,0.393 ± 0.017,0.196 ± 0.014,0.232 ± 0.053,,0.4122 ± 0.0033,0.344 ± 0.0049
Nc1nc2ccc(OC(F)(F)F)cc2s1 [Riluzole hydrochloride],0.176 ± 0.007,0.188 ± 0.0051,0.255 ± 0.0058,0.212 ± 0.007,0.262 ± 0.016,0.194 ± 0.0031,0.388 ± 0.01,0.208 ± 0.02,0.241 ± 0.005,0.241 ± 0.0089,,0.415 ± 0.014,0.419 ± 0.0084
C#CCN(C)Cc1ccccc1 [Pargyline hydrochloride],0.25 ± 0.0048,0.291 ± 0.0091,0.278 ± 0.0057,0.206 ± 0.02,0.19 ± 0.0033,0.142 ± 0.0058,0.34 ± 0.035,0.429 ± 0.047,0.177 ± 0.0081,0.194 ± 0.0055,0.516 ± 0.11,0.412 ± 0.0092,0.357 ± 0.007
CCC(=O)O[C@@H](O[P@](=O)(CCCCc1ccccc1)CC(=O)N1C[C@H](C2CCCCC2)C[C@H]1C(=O)O)C(C)C [Fosinopril],0.221 ± 0.007,0.33 ± 0.0063,0.25 ± 0.015,0.281 ± 0.018,0.0879 ± 0.0031,0.154 ± 0.0039,0.185 ± 0.013,0.351 ± 0.065,0.165 ± 0.0076,0.226 ± 0.017,0.508 ± 0.076,0.334 ± 0.044,0.0696 ± 0.00091
CC(C(O)c1ccc(O)cc1)N1CCC(Cc2ccccc2)CC1 (stereo unspecified) [Ifenprodil tartrate],0.195 ± 0.018,0.251 ± 0.019,0.276 ± 0.0052,0.194 ± 0.0092,0.143 ± 0.0037,0.172 ± 0.0094,0.313 ± 0.065,0.427 ± 0.028,0.1878 ± 0.00062,0.227 ± 0.036,0.453 ± 0.037,0.409 ± 0.011,0.312 ± 0.0043
CCN(CC)CCc1nc(-c2ccccc2)no1 [Oxalamine citrate salt],0.23 ± 0.012,0.273 ± 0.021,0.27 ± 0.0036,0.187 ± 0.0043,0.187 ± 0.0094,0.135 ± 0.0019,0.307 ± 0.045,0.332 ± 0.031,0.186 ± 0.0074,0.216 ± 0.013,0.537 ± 0.036,0.406 ± 0.011,0.343 ± 0.015
CC(=O)[C@H]1CC[C@H]2[C@@H]3C[C@H](C)C4=CC(=O)CC[C@]4(C)[C@H]3[C@@H](O)C[C@]12C [Medrysone],0.122 ± 0.0039,0.162 ± 0.0096,0.2463 ± 0.002,0.1231 ± 0.00055,0.112 ± 0.003,0.138 ± 0.0029,0.217 ± 0.02,0.385 ± 0.041,0.179 ± 0.018,0.18 ± 0.0064,0.457 ± 0.067,0.399 ± 0.0044,0.213 ± 0.018
O=C(CCCN1CCC(O)(c2ccc(Br)cc2)CC1)c1ccc(F)cc1 [Bromperidol],0.215 ± 0.0079,0.287 ± 0.0074,0.265 ± 0.0061,0.218 ± 0.028,0.179 ± 0.0028,0.148 ± 0.0045,0.254 ± 0.025,0.344 ± 0.092,0.177 ± 0.014,0.215 ± 0.044,0.381 ± 0.013,0.417 ± 0.0095,0.306 ± 0.022
CC1(C)O[C@@H]2[C@@H](CO[C@@]3(COS(N)(=O)=O)OC(C)(C)O[C@@H]23)O1 [Topiramate],0.234 ± 0.0043,0.291 ± 0.0074,0.2714 ± 0.0027,0.18 ± 0.018,0.204 ± 0.0062,0.136 ± 0.0016,0.243 ± 0.055,0.295 ± 0.057,0.19 ± 0.01,0.203 ± 0.022,0.541 ± 0.075,0.4226 ± 0.0021,0.302 ± 0.0096
CC(C)N1CCN(c2ccc(OCC3COC(Cn4cncn4)(c4ccc(Cl)cc4Cl)O3)cc2)CC1 (stereo unspecified) [Terconazole],0.193 ± 0.011,0.266 ± 0.023,0.266 ± 0.0048,0.23 ± 0.022,0.205 ± 0.0063,0.15383 ± 0.00015,0.252 ± 0.021,0.397 ± 0.14,0.198 ± 0.0065,0.223 ± 0.011,0.462 ± 0.031,0.412 ± 0.014,0.315 ± 0.019
NC[C@H]1O[C@H](O[C@H]2[C@H](O[C@@H]3O[C@H](CO)[C@@H](O)[C@H]3O)[C@@H](O)[C@H](N)C[C@@H]2N)[C@H](N)[C@@H](O)[C@@H]1O [Ribostamycin sulfate salt],0.238 ± 0.011,0.286 ± 0.0099,0.269 ± 0.0065,0.182 ± 0.025,0.201 ± 0.015,0.138 ± 0.0082,0.37 ± 0.013,0.458 ± 0.012,0.218 ± 0.023,0.226 ± 0.016,0.549 ± 0.058,0.42 ± 0.011,0.366 ± 0.012
CN(C)c1ccc(O)c2c1C[C@H]1C[C@H]3[C@H](N(C)C)C(=O)C(C(N)=O)=C(O)[C@@]3(O)C(=O)C1=C2O [Minocycline hydrochloride],0.0402 ± 0.00064,0.0422 ± 0.00083,0.0402 ± 0.00026,0.0426 ± 0.00055,0.0397 ± 0.00075,0.0426 ± 0.00067,0.06847 ± 0.00055,0.0692 ± 0.0029,0.0606 ± 0.01,0.0519 ± 0.0019,,0.0623 ± 0.0026,0.0637 ± 0.0055
COc1ccc2cc([C@H](C)C(=O)O)ccc2c1 [Naproxen],0.26 ± 0.0081,0.265 ± 0.029,0.249 ± 0.014,0.187 ± 0.012,0.168 ± 0.0019,0.132 ± 0.0043,0.247 ± 0.028,0.426 ± 0.063,0.18 ± 0.062,0.217 ± 0.027,,0.42 ± 0.0057,0.293 ± 0.019
CO[C@H]1/C=C/O[C@@]2(C)Oc3c(C)c(O)c4c(O)c(c(/C=N/N5CCN(C)CC5)c(O)c4c3C2=O)NC(=O)/C(C)=C\C=C\[C@H](C)[C@H](O)[C@@H](C)[C@@H](O)[C@@H](C)[C@H](OC(C)=O)[C@@H]1C [Rifampicin],0.0429 ± 0.0015,0.0442 ± 0.003,0.04117 ± 0.00021,0.0444 ± 0.0018,0.04127 ± 0.00012,0.043 ± 0.0014,0.0643 ± 0.011,0.0572 ± 0.0093,0.106 ± 0.094,0.0504 ± 0.00072,0.05337 ± 0.00042,0.0557 ± 0.00079,0.0524 ± 0.00092
